Source: PubChem BioAssay (NCI)
About 83,000 compounds went through this panel and 20% of them were active in at least one assay; those are over-represented in the sample as a whole.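 48-hour exposure, single concentration, 96-well plates; percent growth endpoint where 0 means no net growth. Active: below 10.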 Values without a mark were called inactive. Active and inactive are the calls of the source.

Experiments:
Assay in all cases: NCI-60 one-dose screen, 48 h (100 = growth as untreated, 0 = no growth, -100 = all killed)
DU-145 prostate = conditions: 10 µM
K-562 leukemia = conditions: 10 µM
MDA-MB-231 breast = conditions: 10 µM
RXF 393 renal = conditions: 10 µM
SF-268 CNS = conditions: 10 µM
SF-539 CNS = conditions: 10 µM
UACC-257 melanoma = conditions: 10 µM
M14 melanoma = conditions: 10 µM
HCT-15 colon = conditions: 10 µM
HT29 colon = conditions: 10 µM
SNB-75 CNS = conditions: 10 µM
SNB-19 CNS = conditions: 10 µM
U251 CNS = conditions: 10 µM
PC-3 prostate = conditions: 10 µM
SK-MEL-5 melanoma = conditions: 10 µM
UACC-62 melanoma = conditions: 10 µM unless noted
LOX IMVI melanoma = conditions: 10 µM
SK-MEL-28 melanoma = conditions: 10 µM
MALME-3M melanoma = conditions: 10 µM
SF-295 CNS = conditions: 10 µM

SMILES	growth (DU-145 prostate)	growth (K-562 leukemia)	growth (MDA-MB-231 breast) [%]	growth (RXF 393 renal)	growth (SF-268 CNS) [%]	growth (SF-539 CNS)	growth (UACC-257 melanoma)	growth (M14 melanoma)	growth (HCT-15 colon)	growth (HT29 colon)	growth (SNB-75 CNS) [%]	growth (SNB-19 CNS) [%]	growth (U251 CNS)	growth (PC-3 prostate)	growth (SK-MEL-5 melanoma)	growth (UACC-62 melanoma)	growth (LOX IMVI melanoma)	growth (SK-MEL-28 melanoma)	growth (MALME-3M melanoma)	growth (SF-295 CNS) [%]
CCCCCCCO	114%	106%	104	97.3%	125	89.5%	93.5%	98.5%	95.6%	132%	106	102	97.8%	105%	99.2%	97.7%	99.8%	98.3%	–	–
CC1(C)S(=O)(=O)OCCOS1(=O)=O	107%	100%	–	114%	–	100%	82.2%	100%	–	105%	98.7	–	95%	100%	93.6%	92.3%	95.2%	112%	94.5%	97.7
CCOC(=O)Nc1nn[nH]n1	108%	110%	104	105%	100	97.7%	116%	95.3%	91.7%	110%	94.8	99.5	115%	96.8%	103%	99.3%	92.9%	115%	–	106
CC1=NN(c2ccccc2)C(=O)/C1=C\N1CC(=O)NC1=S	106%	104%	98.3	108%	101	109%	90.6%	103%	107%	103%	91.2	101	–	93.6%	101%	97.1%	98.4%	112%	–	104
CNC(=S)NC(C)(C)C	108%	103%	–	112%	–	99.9%	92.7%	98.8%	106%	101%	146	–	97%	89.9%	93.6%	94%	105%	108%	97.1%	104
Cc1cc(OCCO)cc(C)c1Cl	117%	118%	114	134%	109	111%	110%	112%	–	–	124	106	110%	97.2%	112%	95.7%	98%	118%	–	130
CN(C)CCN(C)CC(C)(C)C(=O)/C=C/c1ccc(Cl)cc1	6.16% (active)	4.79% (active)	–	-82.8% (active)	–	-25.9% (active)	23.1%	-64.4% (active)	-66.4% (active)	-16.7% (active)	12.2	–	-1.73% (active)	-4.75% (active)	-24.9% (active)	-46.4% (active)	-96.4% (active)	-11.2% (active)	-27.7% (active)	20.5
O=C1C=CC(=O)N1c1ccc(I)cc1Cl	110%	114%	107	110%	126	97.1%	-2.76% (active)	95.1%	99.9%	100%	103	98.4	99.5%	75.7%	102%	104%	101%	–	–	–
Cc1ccc(C)n1-c1ccsc1C(=O)NNC(=O)C(Cl)Cl	109%	97.8%	–	114%	–	102%	98.2%	106%	103%	106%	104	–	107%	–	94.8%	93.4%	81.7%	112%	93.2%	101
